Each structure is given as a SMILES string. In all, about 230,000 compounds went through this assay and about 1,500 (0.65%) were called active.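 Rule for the calls: active = pattern-corrected inhibition of lipid staining of at least 50% with the nuclear-stain viability signal not falling by more than 50%; inactive = the rest, inconclusive results apart.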 The full list was thinned out, with actives kept by preference.

The experiment is described as follows: TAG lipid buildup reduction in H9c2 cells – cell-based, uHTS, fluorescence, primary screen (AID 651582).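 For inhibition: 0% = DMSO wells and 100% = triacsin C control wells.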 The settings on record: Nile Red lipid (TAG) fluorescence, at 12.5 µM, cells loaded with 200 µM oleic acid; DAPI nuclei signal change (viability), lower = more cytotoxic: measured here: DAPI nuclei count viability; inhibition: stronger effect = higher value.
As to `COc1ccc2sc(-c3ccc(S(C)(=O)=O)cc3)c(-c3ccc(C(N)=O)cc3)c2c1`, the DAPI nuclei signal change (viability), lower = more cytotoxic was -5.68% and the inhibition – broadly, the change of the read-out against control, counted positive when it falls – was 33.1% (inactive).

With `COc1ccc(-c2ccc(CN3C(CC(C)C)C(=O)N(Cc4cn(CC5CCCCC5)nn4)CCS3(=O)=O)cc2)cc1` (stereo not given), the DAPI nuclei signal change (viability), lower = more cytotoxic is -3.84% and the inhibition is 14.3% (inactive).

With `COc1ccc(-c2csc(-c3cccs3)n2)cc1OC`, the DAPI nuclei signal change (viability), lower = more cytotoxic was -4.83% and the inhibition was -5.04% (inactive).

Turning to `Brc1ccc(CN2CC[C@H]3C=CCc4cccc(c43)C2)cc1`, the DAPI nuclei signal change (viability), lower = more cytotoxic is 12.5% and the inhibition is -54.7% (inactive).

On to `CC1(C(=O)NCc2ccc(F)c(F)c2)Cc2c(-c3ccc4c(c3)OCO4)ccnc2O1` (stereo not given), for which the DAPI nuclei signal change (viability), lower = more cytotoxic is -30.3% and the inhibition was 36.2% (inactive).

With `Cc1c(C(=O)NNC(=O)c2ccncc2)oc2ccccc12`, the DAPI nuclei signal change (viability), lower = more cytotoxic is -11% and the inhibition is 8.91% (inactive).

With `COC(C[C@@H](O)C[C@H](O)[C@H](C)OCc1ccccc1)OC`, the DAPI nuclei signal change (viability), lower = more cytotoxic is 5.91% and the inhibition was -1.79% (inactive).

Take `CCCn1nnc2sc3c(c2c1=O)CCC(C)C3` (stereo not given): the DAPI nuclei signal change (viability), lower = more cytotoxic stood at 3.37% and the inhibition is 0.861% (inactive).

Take `COc1ccc(OCCNC(=O)c2cc(C3CC3)nc3c2cnn3C(C)C)cc1`: the DAPI nuclei signal change (viability), lower = more cytotoxic was -4.88% and the inhibition was -39.8% (inactive).

In the case of `O=C(Cc1ccccc1)N1CCN(S(=O)(=O)c2ccc([N+](=O)[O-])cc2)CC1`, the DAPI nuclei signal change (viability), lower = more cytotoxic was -3.05% and the inhibition was -0.872% (inactive).

On to `NC(=O)c1ncn([C@@H]2O[C@H](CNCc3cnc(N4CCOCC4)s3)[C@@H](O)[C@H]2O)n1`, for which the DAPI nuclei signal change (viability), lower = more cytotoxic was -1.13% and the inhibition is 2.87% (inactive).

On to `Cc1ccc(S(=O)(=O)N2CCN(C(=O)c3cc(S(=O)(=O)N4CCOCC4)ccc3F)CC2)cc1`, for which the DAPI nuclei signal change (viability), lower = more cytotoxic was -10.8% and the inhibition was 2.68% (inactive).

Consider `COc1ccc(-c2cc(NC=O)c3ncc(-c4cc(OC)c(OC)c(OC)c4)n3c2)c(OC)c1`, for which the DAPI nuclei signal change (viability), lower = more cytotoxic was -24.8% and the inhibition was 52.6% (active).

For the compound `O=C(Nc1ccccc1Cl)Nc1cccc2cccnc12`, the DAPI nuclei signal change (viability), lower = more cytotoxic was 2.86% and the inhibition was 20.5% (inactive).

Turning to `O=C1/C(=C/c2cccs2)CCc2ccccc21`, the DAPI nuclei signal change (viability), lower = more cytotoxic came out at 3.51% and the inhibition was -10.1% (inactive).

As to `CC(=O)NC12CC3CC(C1)CC(C(=O)N1CCN(C(=O)c4ccco4)CC1)(C3)C2`, the DAPI nuclei signal change (viability), lower = more cytotoxic is 0.13% and the inhibition was -4.34% (inactive).

For the compound `Cc1cc(NC(=O)CSc2nc(C(C)C)nc3sc4c(c23)CCC(C)C4)no1` (stereo not given), the DAPI nuclei signal change (viability), lower = more cytotoxic is 1.86% and the inhibition was 65.3% (active).

With `COC(=O)c1ccc(CN2CCCC(C(=O)Nc3cccc(-n4cnnn4)c3)C2)cc1` (stereo not given), the DAPI nuclei signal change (viability), lower = more cytotoxic was 3.39% and the inhibition is -0.9% (inactive).

With `CCN(CC)C(=O)C1=C(C)N(Cc2ccccc2)C(=O)C(CC(=O)NC(c2ccccc2)c2ccccc2)C1` (stereo not given), the DAPI nuclei signal change (viability), lower = more cytotoxic is -1.27% and the inhibition was 22.4% (inactive).

As to `CC(=O)NC(c1cccc(F)c1)c1nc(-c2cccc(F)c2)cs1` (stereo not given), the DAPI nuclei signal change (viability), lower = more cytotoxic was 2.1% and the inhibition was -15.8% (inactive).

Consider `O=C(CCc1ccc(S(=O)(=O)N2CCOCC2)cc1)OCC(=O)c1ccc(Br)cc1`, for which the DAPI nuclei signal change (viability), lower = more cytotoxic is 5.4% and the inhibition is -35.9% (inactive).

Take `Cc1cccc(NC(=O)c2nnn(-c3cccc(C(F)(F)F)c3)c2N)c1`: the DAPI nuclei signal change (viability), lower = more cytotoxic amounted to -5.82% and the inhibition is 3.82% (inactive).

Regarding `COC(C[C@H](O)CC(=O)[C@@H](C)OCc1ccccc1)OC`, the DAPI nuclei signal change (viability), lower = more cytotoxic was determined as 5.4% and the inhibition is -8.13% (inactive).

Take `OCCCNc1nccc(-c2cc(Nc3cccc(Cl)c3)ncn2)n1`: the DAPI nuclei signal change (viability), lower = more cytotoxic was -53.6% and the inhibition is 91.3% (inactive).

Take `Cc1cccc(NC(=O)c2ccc([N+](=O)[O-])o2)c1`: the DAPI nuclei signal change (viability), lower = more cytotoxic was -57.9% and the inhibition was 80.8% (inactive).

Consider `CN(CCc1ccccc1)C(=O)c1cccc(NC(=O)Cc2ccc([N+](=O)[O-])cc2)c1`, for which the DAPI nuclei signal change (viability), lower = more cytotoxic was -3.23% and the inhibition was -35% (inactive).

For the compound `COc1cc(C(O)c2nc(-c3cnn(C)c3)cs2)ccc1F` (stereo not given), the DAPI nuclei signal change (viability), lower = more cytotoxic is -5.42% and the inhibition is -0.779% (inactive).

Turning to `CCN1CCN(C(=O)c2ccccc2N(C)S(=O)(=O)c2ccc(C)cc2)CC1`, the DAPI nuclei signal change (viability), lower = more cytotoxic was -0.758% and the inhibition was 7.33% (inactive).

Take `CC(=O)Nc1ccc(-c2ccnc3c2CC(C(=O)NC(C)C)O3)cc1` (stereo not given): the DAPI nuclei signal change (viability), lower = more cytotoxic was -1.71% and the inhibition is -1.68% (inactive).

As for `COc1ccc(CN2CCN(C(=O)c3cc(C4CC4)nn3-c3ccccc3)CC2)cc1F`, the DAPI nuclei signal change (viability), lower = more cytotoxic was determined as -2% and the inhibition is 7.6% (inactive).

Consider `CCN(c1ccccc1)S(=O)(=O)c1ccc(C(=O)Nc2ccccc2OC)cc1`, for which the DAPI nuclei signal change (viability), lower = more cytotoxic turned out to be 2.43% and the inhibition is 4.73% (inactive).

As to `CCCOC(=O)c1[nH]c2c(c1C)C(=O)CC(c1cccs1)C2` (stereo not given), the DAPI nuclei signal change (viability), lower = more cytotoxic was -13.9% and the inhibition is 64.7% (active).

For `COc1ccc(S(=O)(=O)N2CCc3ccccc32)cc1C(=O)Nc1cc(S(C)(=O)=O)ccc1Cl`, the DAPI nuclei signal change (viability), lower = more cytotoxic amounted to -36.5% and the inhibition is 61.6% (active).

For `CCN(CC)CCC(c1ccc2c(c1)OCO2)c1c(OC)cc(OC)c2c(-c3ccccc3)cc(=O)oc12` (stereo not given), the DAPI nuclei signal change (viability), lower = more cytotoxic is -32.4% and the inhibition was 57.5% (active).

`O=C(Nc1ccc(-c2csc(Nc3cccc(C(F)(F)F)c3)n2)cc1)c1cccc(C(F)(F)F)c1`: the DAPI nuclei signal change (viability), lower = more cytotoxic was -19.5% and the inhibition is 51.9% (active).

For the compound `C=C(C)C(=O)O[C@H]1C/C(C)=C\C(=O)/C=C(\C)[C@H](O)[C@@H]2OC(=O)C(=C)[C@@H]21`, the DAPI nuclei signal change (viability), lower = more cytotoxic was -49.2% and the inhibition is 51.2% (active).

As to `NC(=O)CSc1nnc(-c2cccc(S(=O)(=O)N3CCOCC3)c2)o1`, the DAPI nuclei signal change (viability), lower = more cytotoxic was 2.86% and the inhibition is 9.91% (inactive).

Regarding `CCOCCC(=O)Nc1ccc2c(c1)c(=O)n(C)n2-c1ccc2ccccc2c1`, the DAPI nuclei signal change (viability), lower = more cytotoxic is -27.1% and the inhibition is 52.9% (active).

Turning to `Nc1ccccc1Sc1ccc(C(F)(F)F)cc1[N+](=O)[O-]`, the DAPI nuclei signal change (viability), lower = more cytotoxic was 8.68% and the inhibition is -15.4% (inactive).

On to `CC1(C(=O)NCc2ccco2)Cc2c(-c3ccc4c(c3)OCO4)ccnc2O1` (stereo not given), for which the DAPI nuclei signal change (viability), lower = more cytotoxic is -35.6% and the inhibition was 52.2% (active).

For `O=C(Nc1cc(Cl)ccc1N1CCOCC1)c1ccc(N2CCCC2=O)cc1`, the DAPI nuclei signal change (viability), lower = more cytotoxic is -2.51% and the inhibition was 10.9% (inactive).

Take `Cc1cc(N/N=C\c2ccc(Br)cc2)nc(-n2nc(C)cc2C)n1`: the DAPI nuclei signal change (viability), lower = more cytotoxic was -21.7% and the inhibition was 59% (active).

As to `COc1ccc(-c2cc(C(F)(F)F)nc(S(C)(=O)=O)n2)cc1OC`, the DAPI nuclei signal change (viability), lower = more cytotoxic is -22.6% and the inhibition was 52.7% (active).

Consider `CCOC(=O)C1(C)CCCN(C(=O)c2cccc(Cl)c2)C1` (stereo not given), for which the DAPI nuclei signal change (viability), lower = more cytotoxic was found to be 4.05% and the inhibition was -18.8% (inactive).

Take `CCN(CC)CCC(c1cc(OC)c(OC)c(OC)c1)c1c(OC)cc(OC)c2c(-c3ccccc3)cc(=O)oc12` (stereo not given): the DAPI nuclei signal change (viability), lower = more cytotoxic is -19.6% and the inhibition was 30.8% (inactive).

As for `CC(C)CC1C(=O)N(Cc2cn(CC3CCCCC3)nn2)CCS(=O)(=O)N1Cc1ccc(-c2ccc(Cl)cc2)cc1` (stereo not given), the DAPI nuclei signal change (viability), lower = more cytotoxic was -4.47% and the inhibition is 46.5% (inactive).

Turning to `O=C(Nc1ccc(Br)cn1)c1ccc([N+](=O)[O-])o1`, the DAPI nuclei signal change (viability), lower = more cytotoxic was -72.2% and the inhibition was 83.9% (inactive).

As for `COC(=O)c1ccc(SCc2ccccc2)nc1`, the DAPI nuclei signal change (viability), lower = more cytotoxic is 0.616% and the inhibition is -5.84% (inactive).

`Cc1ccn(CC(=O)NC2CCCN(Cc3ccccc3F)C2)n1` (stereo not given): the DAPI nuclei signal change (viability), lower = more cytotoxic is 1.69% and the inhibition is -15.9% (inactive).

Take `CS(=O)(=O)/C(C#N)=C/c1cccn1S(=O)(=O)c1ccc([N+](=O)[O-])cc1`: the DAPI nuclei signal change (viability), lower = more cytotoxic is 8.58% and the inhibition was -3.62% (inactive).

The values above are taken from PubChem BioAssay AID651582 (Sanford-Burnham Center for Chemical Genomics, 2012).
